Data from PubChem BioAssay (EPA / NIEHS).
Records with an inconclusive call do not appear. Activity calls are given as the source filed them. Rule for the calls: active = hit-call score of the fitted dose curve at least 0.9, where 1 is the maximum; inconclusive = response in the unintended direction; inactive = score below 0.9.

Biological target: AR (gene 367) (UniProt P10275)
Experiment: ACEA_AR_antagonist_80hr: ACEA Biosciences xCELLigence Real-Time Cell Analysis on Androgen Receptor Antagonism for Proliferation (AID 2283787);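 note: 22Rv1 human prostate cancer cells with growth followed by electrical impedance; hits lower the impedance growth signal relative to DMSO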
Summary of the method: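 Measures real-time proliferation of 22Rv1 prostate cancer cells by electrode impedance at 80 hours after dosing. Test articles ran at eight concentrations (1:4 steps, top 100 uM final) in biological duplicate.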

Chain of AR (gene 367) (P10275 whole entry, looked up): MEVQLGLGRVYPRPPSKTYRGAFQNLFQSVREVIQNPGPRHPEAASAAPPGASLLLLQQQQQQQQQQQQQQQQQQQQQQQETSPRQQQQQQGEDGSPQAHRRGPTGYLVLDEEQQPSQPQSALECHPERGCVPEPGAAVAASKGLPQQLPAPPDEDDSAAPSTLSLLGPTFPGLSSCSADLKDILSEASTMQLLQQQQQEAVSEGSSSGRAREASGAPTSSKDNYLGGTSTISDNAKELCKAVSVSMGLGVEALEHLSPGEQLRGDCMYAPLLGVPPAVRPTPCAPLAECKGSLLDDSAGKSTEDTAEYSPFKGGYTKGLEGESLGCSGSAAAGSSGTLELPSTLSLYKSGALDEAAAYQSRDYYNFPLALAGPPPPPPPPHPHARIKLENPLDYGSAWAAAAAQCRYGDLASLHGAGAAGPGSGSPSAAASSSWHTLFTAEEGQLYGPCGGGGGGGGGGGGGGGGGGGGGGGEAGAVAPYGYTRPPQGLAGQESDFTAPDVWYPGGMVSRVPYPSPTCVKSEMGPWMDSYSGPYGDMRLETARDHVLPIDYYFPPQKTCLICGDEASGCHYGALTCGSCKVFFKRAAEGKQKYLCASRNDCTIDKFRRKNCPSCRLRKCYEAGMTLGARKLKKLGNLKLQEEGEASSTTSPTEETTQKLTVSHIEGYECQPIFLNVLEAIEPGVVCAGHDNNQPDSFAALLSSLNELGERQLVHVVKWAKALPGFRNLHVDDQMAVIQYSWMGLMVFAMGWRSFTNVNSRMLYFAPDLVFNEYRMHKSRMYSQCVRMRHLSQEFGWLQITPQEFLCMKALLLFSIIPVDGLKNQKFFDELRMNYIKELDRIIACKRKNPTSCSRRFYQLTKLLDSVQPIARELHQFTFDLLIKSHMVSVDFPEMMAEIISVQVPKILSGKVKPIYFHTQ

SMILES	outcome	AC50
CCCCC(CC)COC(=O)c1ccc(C(=O)OCC(CC)CCCC)cc1 (centres undefined)	inactive	–
Cc1ccc(O)cc1	inactive	–
Fc1ccccc1[C@@H](F)COC1CCC(Nc2ncnc3[nH]ncc23)CC1 (some centres undefined)	–	54 µM (active)
CC1(C)C(=O)N(Br)C(=O)N1Br	inactive	–
